Whole data set: some 33,000 sequences, median “E-score (dimensionless, -0.5 to 0.5)” near -0.058, cut for the highest 2% near 0.35. What follows is part of a selection rich in the highest values, with near analogues and random picks from the rest.
system: MvaT; assay: PBM 8-mer E-score (mean of HK and ME arrays) (E-score (dimensionless, -0.5 to 0.5)); higher = stronger relative binding preference
In short: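 Full-length P. aeruginosa MvaT, with glutathione S-transferase fused to its N-terminus (cloned into pTH6838 by isothermal assembly), was tested by protein binding microarray using a previously described protocol. Two universal double-stranded 60-mer arrays (ME and HK) were used, each with a constant 25-mer primer region and a variable 35-mer region covering all 8-mers. The rank-based 8-mer E-score (-0.5 to 0.5) is the mean of the two arrays, parsed with a custom Python script.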

Row | Sequence | PBM 8-mer E-score
1 | GAATGGGC | -0.16
2 | CAATTCTA | 0.109
3 | CTCTAAAA | 0.0251
4 | GCATTGGA | -0.0184
5 | ATGGAGAC | -0.0433
6 | GCCGAACC | -0.115
7 | GCTGTAAC | 0.00489
8 | AGGAGGAA | -0.174
9 | GCTGCCCA | -0.142
10 | ACTCAGAT | 0.101
11 | GATATTCA | 0.0985
12 | GTTATTGA | 0.311
13 | AATGTTTG | 0.212
14 | ATTTTACA | 0.371
15 | AAAAATGT | 0.0973
16 | ATTATAGA | 0.331
17 | ACATATGG | 0.145
18 | ATACAAAA | 0.304
19 | GAACATTC | -0.0126
20 | AAACCCTT | -0.0425
21 | AACCATAT | 0.254
22 | AGTAGATA | 0.202
23 | TAGTTTAA | 0.398
24 | ATAATGGA | 0.238
25 | CTCCACTC | -0.232

Row | Sequence | PBM 8-mer E-score
26 | AACTAGTG | 0.19
27 | ATGTCAGC | -0.039
28 | CACTTGTA | 0.139
29 | AGATATCA | 0.194
30 | GATAATAA | 0.404
31 | ATATCGTA | 0.207
32 | CGCGCTTC | -0.107
33 | AGACAGGA | -0.156
34 | ATTTACTG | 0.247
35 | CATATATC | 0.398
36 | CATAAATG | 0.112
37 | ATTCATTA | 0.219
38 | CTTCGTGC | -0.0984
39 | AATATACT | 0.421
40 | GGATATAA | 0.307
41 | AATTAGGG | 0.137
42 | CACTACGA | -0.0417
43 | GCTAATCA | 0.0157
44 | AACCTACC | -0.156
45 | TCGTGACA | -0.206
46 | CCAATATC | 0.194
47 | CATTAGAA | -0.0258
48 | GCCGAGAA | -0.0283
49 | ACCCGTTG | -0.195
50 | ACAACAAC | 0.216

Row | Sequence | PBM 8-mer E-score
51 | AGCCACCA | -0.0502
52 | CATCCAAA | 0.0181
53 | ATGATCAC | -0.0926
54 | AACATAAC | 0.245
55 | ATATATCA | 0.427
56 | GGTTAAAC | 0.0681
57 | ATAAATGA | 0.316
58 | TCATCGAA | -0.15
59 | ATTATTGA | 0.354
60 | CTCATTTA | 0.172
61 | AATTTGGC | 0.161
62 | GTGAGCTA | -0.209
63 | ATATACTA | 0.422
64 | CGGAGTTC | -0.106
65 | CAAACCTA | 0.0792
66 | AACGAGAG | -0.094
67 | AGACCAAG | -0.0618
68 | AAGGACGT | -0.149
69 | AACATCAT | 0.171
70 | AGCGTTGA | -0.0483
71 | ATAAAAAA | 0.387
72 | GAATCATA | 0.151
73 | CGTTAACA | 0.114
74 | AAGTCTCT | 0.0309
75 | CTCGGAAG | -0.0476

Row | Sequence | PBM 8-mer E-score
76 | AAGCTTTA | 0.0937
77 | CTCCTAAA | -0.112
78 | AATTAATG | 0.359
79 | CCTAATTA | 0.358
80 | AATATCTG | 0.207
81 | AGATACGG | -0.112
82 | CGGGAGAG | -0.265
83 | GTTAAAAA | 0.239
84 | ACATTAGG | 0.0719
85 | ACAAGTTA | 0.338
86 | CATATATG | 0.449
87 | CTTATTGC | 0.178
88 | GCTATAAC | 0.13
89 | GCCCGCGC | -0.262
90 | AAGATATC | 0.26
91 | CTTAAACA | 0.156
92 | AAACTATA | 0.334
93 | CTAGAGAG | -0.241
94 | GGATTAAC | 0.111
95 | ATGGCACA | -0.0727
96 | CCATACGC | -0.202
97 | GGTATTTA | 0.27
98 | GACTTATC | 0.0104
99 | CAGGGTCG | -0.317
100 | AACTTTCT | 0.22

Row | Sequence | PBM 8-mer E-score
101 | ATACAAAG | 0.27
102 | TCAATTAA | 0.237
103 | ATTAAATG | 0.373
104 | AAATTTAA | 0.408
105 | TCTTATAA | 0.369
106 | AAAATTAG | 0.162
107 | GTAGTGTA | 0.0767
108 | GTAATAGA | 0.164
109 | TGCAAACA | 0.106
110 | ATATAAAT | 0.45
111 | ACTTAATC | 0.187
112 | AGCTGGGG | -0.186
113 | AAGTTAAC | 0.379
114 | AAAAGTAA | 0.28
115 | AGAATATC | 0.195
116 | CGGGAAAG | -0.177
117 | TAGCTATA | 0.241
118 | ATTATCTG | 0.355
119 | ACTTATAT | 0.424
120 | ATACTAAG | 0.272
121 | TAATAGTA | 0.362
122 | AGGTCGTG | -0.0505
123 | AAGTACTT | 0.41
124 | AGGCGAGA | -0.0992
125 | CCAGGCAC | -0.347

Row | Sequence | PBM 8-mer E-score
126 | ACATTAAT | 0.382
127 | AACTAAAG | 0.202
128 | AGGGGAGA | -0.145
129 | AATGGGGT | 0.0941
130 | ATACATAC | 0.319
131 | TAAGAACA | 0.123
132 | AACAGTGT | 0.123
133 | ATATTTCA | 0.329
134 | CTTAATGA | 0.0908
135 | GAACTTAA | 0.263
136 | CGATAGTC | -0.0515
137 | AGTTAAAA | 0.37
138 | AGGTTCCG | -0.212
139 | AAAACATT | 0.225
140 | ACCAGGAG | -0.239
141 | AGTATATA | 0.446
142 | ACTTTATA | 0.39
143 | GATAAATA | 0.382
144 | ATTACCGA | 0.0931
145 | AAAACGAC | 0.0691
146 | GCATTATA | 0.309
147 | CATTATTC | 0.363
148 | GCATACTA | 0.186
149 | TACCTCAA | 0.05
150 | GTAATCTA | 0.151

Row | Sequence | PBM 8-mer E-score
151 | GTGATATA | 0.247
152 | CGTCACCA | -0.18
153 | ACTAGGCT | -0.105
154 | CAACTTAA | 0.31
155 | AATTGTTA | 0.377
156 | TAATAACA | 0.379
157 | AATTACGT | 0.263
158 | AAATACAA | 0.33
159 | ATTATCAG | 0.354
160 | CAGTGTCC | -0.176
161 | TAAAGTAA | 0.365
162 | TCGATCCA | -0.213
163 | AGGACTCG | -0.265
164 | GAAGGAGA | -0.255
165 | ATATTGTC | 0.346
166 | CCATAAGG | -0.19
167 | AATATACA | 0.413
168 | GCAGTTCC | -0.18
169 | GAGTTTAA | 0.235
170 | TCCTCAGA | -0.142
171 | TAAATCTA | 0.183
172 | TGAATTAA | 0.376

— the supplement of paper PMC4466236
